We go through 115 compounds from PubChem BioAssay AID588345 (Broad Institute, 2011).

Molecules are shown by their SMILES. In all, about 1,300 compounds went through this assay and about 850 (65%) were called active. Inconclusive results (about 1%) are left out. How the calls were made is not given here. So high a share suggests a set chosen from earlier hits. A selection follows. Results with a measured potency or affinity are listed apart.

This experiment has as its target Dual specificity tyrosine-phosphorylation-regulated kinase 1A (Rattus norvegicus) (UniProt Q63470). In words: rat Dyrk1A kinase inhibitors, dose response, biochemical, cherry-pick, plate reader, 2124-01 (AID 588345). To be noted: Dyrk1A kinase biochemical assay; series mostly up to 12 µM.
Take `Oc1ccc2c(ccc3[nH]cnc32)c1`: the outcome was inactive.

Take `COC(=O)NNC(=O)COc1ccc(Cl)cc1`: the result was inactive.

On to `NNc1nccc(Nc2ccccc2C(=O)O)n1`, for which the compound was called inactive.

In the case of `COc1nc(C)ccc1-c1noc(-c2ccccn2)n1`, the call was inactive.

Consider `O=C(Cn1cc(COc2ccccc2C(F)(F)F)nn1)c1ccc(O)cc1`, for which the call was inactive.

Take `Fc1ccccc1/C=N/Nc1ncnc2nc[nH]c12`: the compound was called inactive.

Turning to `Cc1ccsc1/C=N/Nc1ncnc2nc[nH]c12`, the result was inactive.

For the compound `CCCCNC(=S)Nc1ccc2cn[nH]c2c1`, the compound was called inactive.

As for `O=c1c2c(O)cc(O)cc2oc2c(O)ccc(O[C@H]3O[C@@H](CO)[C@H](O)[C@@H](O)[C@@H]3O)c12`, the result was inactive.

For `O=C1C=CC(O)(c2cc(=O)c3c(O)cc(O)cc3o2)C=C1`, the call was inactive.

Consider `CS(=O)(=O)Nc1ccc(-c2ccc(/C=C3\SC(N)=NC3=O)o2)cc1`, for which the outcome was inactive.

For `CC(C)Oc1ccc(C(CC(=O)NCc2ccco2)c2ccccc2)cc1` (stereo not given), the call was inactive.

Regarding `COc1ccc2c(Cl)c(C(N)=O)sc2c1`, the result was inactive.

Take `CSc1nc(SCC(=O)NCc2ccco2)c2c3c(sc2n1)CN(C)CC3`: the compound was classed as inactive.

In the case of `COc1ccc2c(c1)[nH]c1c(Cl)ncnc12`, the call was inactive.

As to `CCOC(=O)c1ccc(NC(=S)Nc2ccc(Br)cc2N)cc1`, the compound was classed as inactive.

Take `COc1ccc(-n2ccc(-c3nn(-c4cccc(C(F)(F)F)c4)ccc3=O)n2)cc1`: the compound was called inactive.

Consider `Cc1ccc(/C=c2\sc3n(c2=O)CN(c2ccc(Br)cc2)CN=3)o1`, for which the compound was called inactive.

`O=C(O)c1ccc2c(c1)S(=O)(=O)c1cc(Cl)ccc1C2=O`: the result was inactive.

For `CCCCn1c(NCCO)nc2ccccc21`, the outcome was inactive.

As for `Clc1ccc2[nH]c3c(c2c1)CCc1cn[nH]c1-3`, the outcome was inactive.

Take `Cc1ccccc1/C=N/Nc1ncnc2nc[nH]c12`: the result was inactive.

Turning to `CC(=O)c1ccc(NC(=S)Nc2ccc3cn[nH]c3c2)cc1`, the outcome was inactive.

For `COc1ccc(N=Nc2c(C)n[nH]c2C)cc1`, the compound was called inactive.

Turning to `N#CCC(N)=C(C#N)C#N`, the result was inactive.

As for `CC1OC(OCC2OC(Oc3c(-c4ccc(O)cc4)oc4cc(O)cc(O)c4c3=O)C(O)C(O)C2O)C(O)C(O)C1O` (stereo not given), the compound was classed as inactive.

On to `CCCCn1c(N2CCC(Cc3ccccc3)CC2)nc2c1c(=O)[nH]c(=O)n2C`, for which the result was inactive.

With `COc1ccc(-c2ccc(=O)n(Cc3cccc([N+](=O)[O-])c3)n2)cc1`, the compound was called inactive.

On to `Cc1cccc(OCC(=O)Nc2nc3ccc([N+](=O)[O-])cc3s2)c1`, for which the compound was called inactive.

Regarding `CC1(C)Nc2ccc(O)cc2-c2c1ssc2=S`, the outcome was inactive.

Take `CCC(C)CCN1C(Nc2ccccc2)=NC[C@@H]1Cc1ccccc1` (stereo not given in full): the result was inactive.

On to `COc1ccc(N2C(=O)C3CCCN3C2c2cc(OC)c(OC)c(OC)c2)cc1` (stereo not given), for which the compound was called inactive.

In the case of `CCOC(=O)C1CCCN(c2c(NCCCN3CCCC(C)C3)c(=O)c2=O)C1` (stereo not given), the compound was classed as inactive.

In the case of `CCCOc1ccc(/C=N/NC(=O)CN2CCCCC2)cc1`, the call was inactive.

Take `COc1ccc(/C=C2\SC(N3CCc4ccccc4C3)=NC2=O)cc1`: the outcome was inactive.

As to `Cc1cccc(NC(=S)NN2CCN(C)CC2)c1`, the call was inactive.

For the compound `O=C1[C@H]2[C@H](C=CC[C@H]2C(=O)N2CCOCC2)CCN1Cc1ccccc1`, the outcome was inactive.

In the case of `CCOC(=O)C1CCCN(c2c(NCCN(C)Cc3ccccc3)c(=O)c2=O)C1` (stereo not given), the compound was called inactive.

With `COCCN=C1N[C@@H](c2cccc(C(F)(F)F)c2)C(C(=O)OC)=C(C)N1Cc1ccccc1`, the compound was classed as inactive.

On to `O=C1OCc2cccc3cccc1c23`, for which the call was inactive.

Take `Nc1ncnc(N)c1N=Nc1ccccc1`: the result was inactive.

Regarding `CCOC(=O)C1=C(C)OC(N)=C(C#N)C1c1ccc(O)c(OC)c1` (stereo not given), the compound was called inactive.

As to `CCN(CC)c1ccc(/C=C2\C(=O)c3ccc(C(=O)O)cc3C2=O)cc1`, the compound was classed as inactive.

Consider `O=c1[nH]c(=S)[nH]c2sccc12`, for which the compound was classed as inactive.

For `O=C(COC(=O)c1cccs1)c1ccc2ccccc2c1`, the compound was called inactive.

As to `CCc1ccccc1NC(=O)C1CCCN(S(=O)(=O)c2ccc3c(c2)CC(C)N3C(C)=O)C1` (stereo not given), the outcome was inactive.

As for `CCOC(=O)C(Cc1ccc(O)cc1)NC(=O)CCc1c[nH]c2ccccc12` (stereo not given), the result was inactive.

In the case of `CC(C)(C)[C@H]1C=C(C(=O)N2CCN(Cc3ccccc3)CC2)O[C@@H](OCCCCO)C1`, the result was inactive.

On to `COc1ccc2c(Cl)c(C(=O)N/N=C/c3cccnc3)sc2c1`, for which the outcome was inactive.

Consider `COc1ccccc1NC(=S)N/N=C/c1ccc(O)cc1`, for which the outcome was inactive.

Take `Cc1ccc(CN2CCN(c3ncccn3)CC2)o1`: the compound was called inactive.

As to `O=C1CCN(CCCc2ccccc2)CCN1[C@H](CO)c1ccccc1`, the call was inactive.

As for `Oc1ccc(-c2nc3ncccn3c2Nc2ccc3c(c2)OCO3)cc1`, the compound was called inactive.

As for `O=[N+]([O-])c1ccc(O)c(C=NNc2ccc(S(=O)(=O)O)cc2)c1`, the result was inactive.

As to `Cc1cccc2nc(-c3cccc(NC(=O)c4ccc(Cl)cc4)c3)cn12`, the call was inactive.

Turning to `COc1ccc2c(c1)OC[C@H]1[C@H]2N2C(=O)CN(CC3CCCO3)C(=O)[C@@]2(C)[C@H]1c1ccccc1` (stereo not given in full), the result was inactive.

`COc1ccccc1-c1sc2ccccc2c1C#Cc1ccc(N(C)C)cc1`: the result was inactive.

On to `O=C(O)c1cc(N/N=C/c2c(O)ccc3ccccc23)ccc1Cl`, for which the outcome was inactive.

As for `COc1cccc(-c2noc(N)c2C#N)c1`, the call was inactive.

Turning to `N#Cc1c2ccc(O)cc2n2ccccc12`, the call was inactive.

As for `COc1ccc2c(c1)CCc1cc(C(=O)O)sc1-2`, the compound was classed as inactive.

For the compound `COc1ccc2c(c1)CCc1cn3nc(C)cc3nc1-2`, the outcome was inactive.

As to `COC(=O)c1sc2cnccc2c1N`, the result was inactive.

Turning to `Brc1ccccc1C1=Nn2c(nnc2-c2ccccc2)SC1`, the result was inactive.

As to `COc1ccc(OC)c(C2=Nn3c(nnc3-c3ccco3)SC2)c1`, the compound was called inactive.

With `CCOC(=O)C1CCCN(c2c(N3CCN(C4CCCCC4)CC3)c(=O)c2=O)C1` (stereo not given), the compound was classed as inactive.

With `CC(C)Oc1ccc(C2CNC(=O)C2)cc1` (stereo not given), the compound was classed as inactive.

`COC(=O)c1[nH]c2cc(OC)ccc2c1N`: the compound was classed as inactive.

Regarding `COC(=O)c1c(-c2ccc(S(C)(=O)=O)cc2)sc2ccc(OC)cc12`, the call was inactive.

With `Cc1ccc2c(c1)N(CC(=O)NC1CCCCC1)C(=O)c1cccnc1O2`, the call was inactive.

For `CCCCN(CC)CCCNC(=O)c1cc2cc3ccc(OC)cc3nc2o1`, the result was inactive.

In the case of `COc1cccc(Cn2nnc(C(=O)NCCc3ccc(Cl)cc3)c2N)c1`, the compound was classed as inactive.

`CCN1CCN(CCCNC(=O)c2cc3cc4ccc(OC)cc4nc3o2)CC1`: the compound was called inactive.

Take `COCCNC(=O)c1cc2cc3ccc(OC)cc3nc2o1`: the outcome was inactive.

`COc1ccc2cc3cc(C(=O)NCCCN4CCC(C)CC4)oc3nc2c1`: the result was inactive.

Turning to `O=S1(=O)N=C(N(Cc2cccs2)c2ccc(O)cc2)c2ccccc21`, the compound was classed as inactive.

In the case of `CCCCC(=O)Nc1cc(Cl)ccc1C(=O)O`, the compound was classed as inactive.

Turning to `CC(C)CC(NC(=O)C1CCC(C)CC1)C(=O)Nc1ccc2c(c1)OCCO2` (stereo not given), the compound was classed as inactive.

Turning to `O=C(O)c1cc2ccccc2c2cc(Br)ccc12`, the call was inactive.

As for `CCOCC(=O)Nc1nc2c(s1)C(=O)CC(C)(C)C2`, the result was inactive.

On to `O=C1CCCc2c1cc(C(=O)NCCCN1CCOCC1)c(=O)n2-c1ccc(Cl)cc1`, for which the compound was classed as inactive.

Regarding `CCOc1ccccc1C(=O)Nc1ccccc1C(N)=O`, the compound was called inactive.

With `c1ccc2c(-c3nc(C4CCCCC4)no3)cc(-c3ccncc3)nc2c1`, the call was inactive.

As for `COc1cccc(C(=O)NNC(=O)/C=C/c2ccccc2)c1`, the call was inactive.

Regarding `O=C(/C=C/c1ccccc1)Nc1cccc(C(=O)NC2CC2)c1`, the call was inactive.

For `O=C(O)/C=C/c1ccc2noc(-c3ccccc3)c2c1`, the compound was called inactive.

As for `Nc1nonc1-n1nnc(C(=O)N/N=C\c2ccncc2)c1CN1CCCCC1`, the compound was classed as inactive.

Regarding `COc1cc2cnc(-c3ccccc3)c(-c3ccc([N+](=O)[O-])cc3)c2cc1OC`, the compound was classed as inactive.

`COC(=O)CSc1nc(N)c(C#N)c(C(C)C)c1C#N`: the outcome was inactive.

With `COc1ccc2nc3c(cc2c1)c(NC(=O)C1CCCO1)nn3CC(C)C` (stereo not given), the compound was classed as inactive.

Take `N#Cc1nc(-c2cccs2)oc1NCc1ccccc1Cl`: the compound was classed as inactive.

Consider `c1cncc(-c2nc(NCCCn3ccnc3)c3ccccc3n2)c1`, for which the compound was classed as inactive.

`Cc1cccc(Cl)c1OCCCCn1ccnc1`: the compound was called inactive.

Regarding `COc1cc(O)c2c(=O)c3c(O)ccc(O)c3oc2c1`, the call was inactive.

`O=C(NN1C(=O)/C(=C/c2ccc(O)c([N+](=O)[O-])c2)SC1=S)c1ccccc1Cl`: the outcome was inactive.

For `CCCCOc1cccc(C(=O)NC(=S)Nc2ccc(Cl)c(C(=O)O)c2)c1`, the outcome was inactive.

On to `CCC(=O)Nc1nc(-c2ccc3c(c2)OCCO3)cs1`, for which the result was inactive.

Turning to `CC(C)c1nnc(NC(=O)Cn2nc(-c3ccc4c(c3)OCCO4)ccc2=O)s1`, the compound was called inactive.

`CSCC(=O)Nc1nc(-c2ccc3c(c2)OCCO3)cs1`: the result was inactive.

For `c1ccc(Cc2nnc3sc(-c4ccc5c(c4)OCCO5)nn23)cc1`, the call was inactive.

With `Cn1nnnc1Sc1ncnc2scc(-c3ccc[nH]3)c12`, the outcome was inactive.

In the case of `COCCCN(C(C)=O)c1nc(-c2ccc(OC)cc2)cs1`, the call was inactive.

`CCCn1cnc2scc(-c3ccc(OC)cc3)c2c1=O`: the result was inactive.

Take `COc1cc(CO)cc(Br)c1OCc1cccnc1`: the call was inactive.

Take `COc1cccc(/C=N/n2c(COc3ccccc3)n[nH]c2=S)c1O`: the result was inactive.

Take `COC(=O)C1=C(C)N(CCCC(=O)O)C(=O)NC1c1ccc(Cl)cc1` (stereo not given): the outcome was inactive.

Consider `COc1ccc(-n2c(C)nc3cc(C(=O)NCc4ccco4)ccc32)cc1`, for which the result was inactive.

As to `COc1ccc(-n2c(C)nc3cc(C(=O)NCc4ccc5c(c4)OCO5)ccc32)cc1`, the result was inactive.

Turning to `Cc1cccc(-n2nc3c(c2NC(=O)CCC2CCCCC2)CS(=O)C3)c1C` (stereo not given), the compound was classed as inactive.

As to `Cc1noc(NS(=O)(=O)c2ccc(N/C=C\C(=O)c3ccc(Br)cc3)cc2)c1C`, the compound was called inactive.

Take `COc1ccc(C(=O)Nc2nc3ccccc3[nH]2)cc1S(=O)(=O)N1CCOCC1`: the outcome was inactive.

Turning to `C=CCN1C(=O)/C(=C/c2ccccc2)S/C1=N/c1nccs1`, the call was inactive.

`CC(C)(C)NC(=O)C(=O)NC(=O)c1c(F)cccc1Cl`: the result was inactive.

Regarding `O=C(c1ccc2c(c1)OCCCO2)N1CCCCC1`, the outcome was inactive.

With `CC(NC(=O)COC(=O)c1ccc([N+](=O)[O-])s1)c1ccccc1` (stereo not given), the compound was called inactive.
